PubChem BioAssay (NCATS)
Inconclusive results are not listed. The source made the active and inactive calls. Calls come from the whole dose curve; as a rule, active = well fitted curve in the direction sought with a large enough effect; inconclusive = small, poorly fitted or top-dose-only effect, or another doubt; inactive = no such curve, though single readings can be large; an effect the other way counts as inactive or inconclusive.

Tests used:
[1] = molecular target: Cytochrome P450 3A4 (Homo sapiens) (UniProt P08684); experiment: qHTS Assay for Inhibitors and Substrates of Cytochrome P450 3A4 (AID 884); note: series mostly up to about 57 µM; nearly all actives have a fitted effect of over 50% in size
Cytochrome P450 3A4 (Homo sapiens), sequence (P08684 whole entry, looked up): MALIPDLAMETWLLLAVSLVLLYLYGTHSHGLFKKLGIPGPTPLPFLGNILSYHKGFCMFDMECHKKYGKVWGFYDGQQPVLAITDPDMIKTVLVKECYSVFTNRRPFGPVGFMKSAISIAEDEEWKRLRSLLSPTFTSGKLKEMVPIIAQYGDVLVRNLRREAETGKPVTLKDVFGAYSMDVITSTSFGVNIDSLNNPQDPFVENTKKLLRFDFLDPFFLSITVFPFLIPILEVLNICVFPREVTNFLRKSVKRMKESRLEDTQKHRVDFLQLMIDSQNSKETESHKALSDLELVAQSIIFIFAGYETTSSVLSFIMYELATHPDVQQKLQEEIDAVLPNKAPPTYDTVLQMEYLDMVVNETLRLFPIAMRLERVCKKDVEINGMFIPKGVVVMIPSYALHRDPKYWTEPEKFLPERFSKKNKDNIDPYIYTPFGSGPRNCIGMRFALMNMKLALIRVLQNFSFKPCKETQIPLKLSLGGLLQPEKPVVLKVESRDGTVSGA
Method in brief: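 20 nM human CYP3A4 with 25 uM Luciferin-PPXE (at KM) in 200 mM KPO4, preincubated 10 min with compound; NADPH regeneration started a 60 min RT reaction. Luciferin detected by luminescence, normalized to 57 uM ketoconazole as full inhibition.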

[2] = Cell Viability - LYMP2-001 (AID 921); note: series mostly up to about 92 µM; nearly all actives have a fitted effect of over 70% in size
Method in brief: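 Cellular ATP loss read by luciferase luminescence after 24 h compound exposure at 37 C in complete medium. LYMP2-001 lymphoblastoid cells, 2500/well; qHTS concentration-response data fitted with Hill equation for AC50.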

[3] = MultiTox-Fluor Cytotoxicity Assay - LYMP1-001 - Dead Cells (AID 946)
Method in brief: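 LYMP1-001 lymphoblastoid cells (2500/well) treated 16 h at 37 C. Dead-cell protease cleavage of bis-AAF-R110 read at Ex/Em 485/520. Normalized to DMSO and 15 uM tetraoctylammonium bromide; AC50 from Hill fits.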

[4] = MultiTox-Fluor Cytotoxicity Assay - LYMP1-001 - Live Cells (AID 947)
[5] = Cell Viability - LYMP1-002 - Assay at 16 hr (AID 948)
Method in brief: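 ATP luminescence (CellTiter-Glo) was measured after 16 hr compound exposure at 37 C of 2500 lymphoblastoid LYMP1-002 cells per well. Concentration-response curves were fitted with the Hill equation to give AC50.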

[6] = MultiTox-Fluor Cytotoxicity Assay - LYMP1-002 - Live Cells (AID 955)
Method in brief: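 Read-out is live-cell protease activity (cell-permeant GF-AFC substrate, fluorescence Ex/Em=405/510), where a decrease indicates acute toxicity. Human lymphoblastoid cells were treated 16 hours at 37 C in a concentration series, and AC50 values came from standard Hill modelling.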

[7] = MultiTox-Fluor Cytotoxicity Assay - LYMP1-003 - Dead Cells (AID 961); note: nearly all actives have a fitted effect of over 70% in size
Method in brief: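 LYMP1-003 human lymphoblastoid cells (2500/well) exposed to compound 16 h at 37 C in complete medium; dead-cell protease read with bis-AAF-R110 fluorescence (Ex/Em 485/520) after 60 min at room temperature. Normalized to DMSO and 15 uM tetraoctylammonium bromide; AC50 from Hill fit.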

[8] = MultiTox-Fluor Cytotoxicity Assay - LYMP1-003 - Live Cells (AID 962);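 note: cytotoxic hits lower the live-cell protease signal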
Method in brief: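 qHTS, 1536-well; 2500 cells/well LYMP1-003; 5 hr 37 C settle; cpd 16 hr 37 C; MultiTox-Fluor reagent 60 min RT; live-cell protease fluor. 405/510; Hill-fit AC50; tetraoctylammonium bromide pos. ctrl.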

[9] = Cell Viability - LYMP1-003 - Assay at 24 hr (AID 963)
Method in brief: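 Cells seeded at 2500/well, 5 hr at 37 C; compounds added; 24 hr at 37 C; CellTiter-Glo added, 30 min room temperature; luminescence read. Decrease in ATP taken as cytotoxicity, AC50 from Hill modelling.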

[10] = Cell Viability - LYMP1-003 - Assay at 40 hr (AID 964); note: series mostly up to about 92 µM; nearly all actives have a fitted effect of over 60% in size
Method in brief: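 Cells were seeded at 2500 per well and incubated 5 hr at 37 C. Compounds were added across a concentration series and left 40 hr at 37 C. CellTiter-Glo was added for 30 min at room temperature before luminescence reading.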

[11] = Cell Viability - LYMP2-004 (AID 966); note: nearly all actives have a fitted effect of over 65% in size
Method in brief: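 Cells seeded 2500/well, rested 5 hr at 37 C, dosed across a concentration series, incubated 24 hr at 37 C, then CellTiter-Glo added for 30 min at room temperature and luminescence read. Hill fitting gave AC50.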

[12] = Cell Viability - LYMP2-005 (AID 967); note: series mostly up to about 92 µM
Method in brief: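 LYMP2-005 human lymphoblastoid cells (2500/well) were treated with compounds for 24 h at 37 C. Intracellular ATP was then measured by CellTiter-Glo luminescence after 30 min at room temperature. AC50 values came from Hill-equation fits of qHTS concentration-response data.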

[13] = Cell Viability - LYMP2-009 (AID 968); note: series mostly up to about 92 µM; nearly all actives have a fitted effect of over 55% in size
[14] = Cell Viability - LYMP2-011 (AID 969); note: nearly all actives have a fitted effect of over 60% in size
Method in brief: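 2500 cells/well, 5 hr 37 C; compound added, 24 hr 37 C; CellTiter-Glo 30 min RT; luminescence. qHTS concentration-response, Hill-equation AC50. Tetraoctylammonium bromide positive control.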

[15] = Cell Viability - LYMP2-013 (AID 970); note: series mostly up to about 92 µM; nearly all actives have a fitted effect of over 55% in size
Method in brief: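 qHTS; 2500 lymphoblastoid cells/well; 5 hr 37 C settle; cpd 24 hr 37 C; CellTiter-Glo, 30 min RT; luminescence. AC50 = Hill fit.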

[16] = Cell Viability - LYMP2-017 (AID 972); note: series mostly up to about 92 µM; nearly all actives have a fitted effect of over 55% in size
Method in brief: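 2500 cells/well, 5 h 37 C; cpd 24 h 37 C in complete medium; CellTiter-Glo, 30 min RT; luminescence (ATP). AC50 via Hill fit, qHTS.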

[17] = Cell Viability - LYMP2-019 (AID 973); note: nearly all actives have a fitted effect of over 55% in size
Method in brief: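 Luminescent ATP read-out (CellTiter-Glo, 30 min room temperature) served as the viability measure after 24 hr treatment of lymphoblastoid cells at 37 C. Concentration-response data were fitted to the Hill equation for AC50.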

[18] = Cell Viability - LYMP2-021 (AID 974)
Method in brief: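 Plate 2500 lymphoblastoid cells per well and incubate 5 hr at 37 C. Add compounds over a concentration range and incubate 24 hr at 37 C. Add CellTiter-Glo, wait 30 min at room temperature, read luminescence.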

[19] = Cell Viability - LYMP2-025 (AID 976); note: series mostly up to about 92 µM
Method in brief: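 Seed 2500 LYMP2-025 cells/well; 5 hr at 37 C; add compound; 24 hr at 37 C; add CellTiter-Glo; 30 min RT; read luminescence. AC50 from Hill-modelled concentration-response.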

[20] = Cell Viability - LYMP2-002 (AID 977); note: series mostly up to about 92 µM
Method in brief: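 Human lymphoblastoid LYMP2-002 cells, 2500 per well, exposed to compounds for 24 h at 37 C in complete medium; viability read as intracellular ATP by CellTiter-Glo luminescence, AC50 from Hill fits.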

[21] = Cell Viability - LYMP2-006 (AID 978); note: series mostly up to about 92 µM; nearly all actives have a fitted effect of over 60% in size
Method in brief: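 Potency values are Hill-fit AC50s for decreases in intracellular ATP (CellTiter-Glo luminescence). LYMP2-006 lymphoblastoid cells, 2500 per well, were exposed to compound in complete culture medium for 24 hr at 37 C.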

[22] = Cell Viability - LYMP2-007 (AID 979);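 note: cells exposed to compound for 24 h before reading; nearly all actives have a fitted effect of over 60% in size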
Method in brief: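 Luminescent ATP signal (CellTiter-Glo) serves as the viability read-out after 24 hr compound treatment of lymphoblastoid cells in complete medium at 37 C. Concentration-response data were fitted to the Hill equation to give AC50 values.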

[23] = Cell Viability - LYMP2-008 (AID 980); note: nearly all actives have a fitted effect of over 60% in size
Method in brief: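 qHTS, human lymphoblastoid line, 2500 cells/well; 5 hr preincubation, 24 hr compound, 37 C. CellTiter-Glo ATP luminescence. AC50 via Hill equation. Tetraoctylammonium bromide positive control.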

[24] = Cell Viability - LYMP2-010 (AID 981); note: nearly all actives have a fitted effect of over 55% in size
Method in brief: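 Luminescent ATP signal (CellTiter-Glo) served as the viability read-out. Cells of the human lymphoblastoid line were treated with compound over a concentration range for 24 hours at 37 C, and AC50 values came from Hill-equation modeling.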

Measured: Potency

C=C(C)C1CC=C(C)C(O)C1 (centres undefined)
inactive: all assays above
